Screening results from PubChem.
MBD2 inh = inhibitors of MBD2 binding to methylated DNA, primary screen, biochemical, TR-FRET, DNA-binding domain, human | MBD2 binding to methylated oligonucleotide | Methyl-CpG-binding domain protein 2 (Homo sapiens), Q9UBB5 | inhibition, % at 4.4 µM | 370,000 tested, 0.31% active | AID 686964, 2013; in the data active = inhibition above about 13%
Target sequence (Q9UBB5 whole entry, looked up, the tested form may be a part): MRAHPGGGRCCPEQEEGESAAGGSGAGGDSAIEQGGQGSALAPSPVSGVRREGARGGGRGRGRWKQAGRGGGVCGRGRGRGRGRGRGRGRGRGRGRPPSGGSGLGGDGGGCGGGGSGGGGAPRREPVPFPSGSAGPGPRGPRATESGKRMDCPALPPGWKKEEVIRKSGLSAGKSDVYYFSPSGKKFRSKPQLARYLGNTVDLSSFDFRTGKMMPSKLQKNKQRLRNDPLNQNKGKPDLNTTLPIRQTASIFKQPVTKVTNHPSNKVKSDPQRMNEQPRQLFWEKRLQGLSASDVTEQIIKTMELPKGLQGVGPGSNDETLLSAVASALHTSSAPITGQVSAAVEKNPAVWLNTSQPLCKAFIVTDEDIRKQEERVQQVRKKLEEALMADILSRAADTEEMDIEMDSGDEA
LEDGF integ inh = blockers of LEDGF/p75-dependent integrase strand transfer – biochemical, TR-FRET, high throughput, primary screen | 370,000 tested, 0.64% active | HIV-1 integrase (with human LEDGF/p75) | TR-FRET IN-LEDGF/p75 DNA integration, Eu/Cy5 | inhibition, % at 3.7 µM | AID 743269, 2014;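 active = inhibition above the screen-wide mean plus 3 SD, cut at about 13% in these data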;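 note: signal is the Cy5 over europium emission ratio at 671 and 618 nm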
PLC-gamma1 inh = PLC-gamma1 enzyme inhibitors, primary screen, biochemical, fluorescence, purified enzyme. 1-phosphatidylinositol 4,5-bisphosphate phosphodiesterase gamma-1 (Homo sapiens), P19174. fluorogenic substrate. inhibition, % at 12.2 µM. 370,000 tested, 0.84% active; in the data active = inhibition above about 9.5%
PLC-beta3 inh = human PLC-beta3 inhibitors, primary screen, biochemical, fluorescence | inhibition, % at 12.2 µM | 1-phosphatidylinositol 4,5-bisphosphate phosphodiesterase beta-3 (Homo sapiens), Q01970 | Purified PLC-beta3, fluorogenic substrate | 370,000 tested, 0.18% active; in the data active = inhibition above about 11%
UHRF1 MBD2 ctr = UHRF1 methylated DNA binding inhibitors, primary screen, counter-screen for MBD2 inhibitor project, biochemical, TR-FRET, human UHRF1, single concentration; UHRF1 binding to methylated oligo; E3 ubiquitin-protein ligase UHRF1 (Homo sapiens), Q96T88; inhibition, % at 4.4 µM; 370,000 tested, 0.75% active; in the data active = inhibition above about 21%;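 note: UHRF1 SRA domain binding a hemimethylated CpG hairpin DNA probe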
Each line names hits and unclear results; the compound was inactive in the other large screens. This is a sample that favours compounds with a hit; in the whole collection about 2.3% have one here.

CCOP(=O)(OCC)c1nc(-c2cccc3ccccc23)oc1NCc1ccc(OC)cc1	UHRF1 MBD2 ctr 24
C=CCN1C(=O)[C@@H](CC(=O)NCc2cccc(C(F)(F)F)c2)[C@]2(C(=O)OC)CCCCC=C12	none
O=C(NCCc1cccc(F)c1)C1CCN(S(=O)(=O)c2ccc(F)cc2)CC1	none
COc1cccc(-n2cc(CNC(=O)C3CCC(=O)N(C4CC4)C3)cn2)c1 (configuration not stated)	UHRF1 MBD2 ctr 21
O=C(CCc1nc2ccccc2c(=O)[nH]1)Nc1cc(Cl)ccc1N1CCCC1	UHRF1 MBD2 ctr 32
C[C@H](O)[C@@H]1CN2CCc3c([nH]c4c(-c5ccc6c(c5)OCO6)cccc34)[C@@H]2C[C@@H]1N(C)C(=S)NCCc1ccccc1	none
NC(=O)CC[C@@H]1NC(=O)[C@H](CO)NC(=O)c2cc([N+](=O)[O-])cc(I)c2OCC[C@@H](C(N)=O)NC1=O	PLC-gamma1 inh 14.3
CCn1cc(C(=O)NCCCN2CCN(C)CC2)c(=O)c2cc(S(=O)(=O)N3CCc4ccccc4C3)ccc21	UHRF1 MBD2 ctr 41.4
Cc1nc(Cl)c(C(=O)NCCc2ccccc2)c(C)c1[N+](=O)[O-]	none
COc1cccc(-c2ccc3c(c2)O[C@@H](CN(C)C(=O)C2CCOCC2)[C@H](C)CN([C@H](C)CO)S3(=O)=O)c1	UHRF1 MBD2 ctr 21.8
CCCc1nnc(NC(=O)CCC(=O)NC2CCCC2)s1	UHRF1 MBD2 ctr 22.6
Cc1nn(CC(=O)O)c(C)c1N	UHRF1 MBD2 ctr 30
CCc1sc(C(=O)NCc2ccco2)cc1Br	UHRF1 MBD2 ctr 26
O=C(Nc1nnc(Cc2ccccc2)s1)Nc1ccccc1F	PLC-gamma1 inh 12
CCc1cc(=O)oc2cc(C)c(CN3CCCCC3)c(O)c12	none
Cc1ccc(C)c(Nc2nc3ccccc3[nH]2)c1	none
CCCCC(=O)Nc1nnc(C)s1	none
CC(=O)Nc1nc2ccccc2n1CCN(C)C	PLC-beta3 inh 13
O=C(NCCO)[C@H](Cc1ccccc1)NC1(C(=O)NCCc2c[nH]c3ccccc23)CCCCC1	none
O=C(CCCl)NC1CCCCN(Cc2ccc(OC(F)(F)F)cc2)C1=O (configuration not stated)	none
COc1ccc(C(C)C)cc1S(=O)(=O)Nc1ccncc1	none
C(=C\c1ccccn1)/c1ccccn1	none
COc1cc(C(=O)N2CCN(S(=O)(=O)c3cccs3)CC2)cc(OC)c1C	UHRF1 MBD2 ctr 24
Cc1ccc(C=Nc2ccccc2C(N)=O)o1	none
Cc1ccc(Cc2c(-c3ccco3)nc3ccc(Br)cn23)cc1	none
O=c1c2ccccc2n(Cc2ccno2)n1[C@@H](Cc1ccccc1)Cn1cc(-c2ccc(-c3ccccc3)cc2)nn1	none
C[C@H]1CN([C@@H](C)CO)S(=O)(=O)c2ccc(Br)cc2O[C@H]1CN(C)C(=O)c1cccnc1	UHRF1 MBD2 ctr 23.8
O=C(c1cc(Cl)cc(Cl)c1)N1CC[C@H]2[C@H](CCCN2Cc2ccc(F)cc2)C1	none
O=C(OCn1nnc2ccccc2c1=O)c1cccnc1Cl	PLC-gamma1 inh 12
COc1ccc(S(=O)(=O)Nc2cccc(S(=O)(=O)N(C)C)c2)cc1[N+](=O)[O-]	UHRF1 MBD2 ctr 22.6
COCCCN(C(=O)c1cc2c(s1)CCC2)c1c(N)n(Cc2ccccc2)c(=O)[nH]c1=O	none
CN(C)S(=O)(=O)c1cccc(NC(=S)Nc2cc(Cl)cc(Cl)c2)c1	none
COc1cccc2cc(-c3nnc(-c4ccccc4)o3)c(=O)oc12	UHRF1 MBD2 ctr 21
COC(=O)C1CN(Cc2cn(CCOC(C)=O)nn2)CCS(=O)(=O)N1Cc1ccc(F)cc1 (configuration not stated)	none
O=C(NCc1cccnc1)c1ccc(Cl)c(Cl)c1	UHRF1 MBD2 ctr 36.9
O=C(Cc1c[nH]c2ccccc12)OCC(=O)c1ccccc1	UHRF1 MBD2 ctr 29
O=C(CSc1nnc(Cc2cccs2)n1-c1ccc(Cl)cc1)Nc1ccc(OCc2ccccc2)cc1	none
Cc1cc(NC(=O)C2CC2)ncc1NC(=O)c1ccccn1	UHRF1 MBD2 ctr 21.8
Fc1cccc(Cc2c(-c3ccccc3)nc3c4ccccc4ccn23)c1	UHRF1 MBD2 ctr 21.1
O=C(NCCCc1ccccc1)C1CCC(=O)N(Cc2ccc(Cl)cc2)C1 (configuration not stated)	UHRF1 MBD2 ctr 21.2
O=C(N/N=C/c1cc2c(cc1Cl)OCO2)c1cccc(Br)c1	UHRF1 MBD2 ctr 38.9
COc1ccc(Cl)cc1NC(=O)CN(C)C(=O)c1cc(-c2ccncc2)nc2ccccc12	LEDGF integ inh 16
FC(F)(F)c1ccccc1NC(=S)NC1CCN(Cc2ccccc2)CC1	UHRF1 MBD2 ctr 36.6
O=C(OC12CCCN(C1)/C(=C/c1ccncc1)C2)c1ccc(Cl)cc1 (configuration not stated)	none
Cc1ccc(S(=O)(=O)N(CCc2ccccc2)CC(=O)N2CCOCC2)cc1	none
C#CCN(C[C@@H]1[C@@H](OC(=O)NCc2ccc(OC)c(OC)c2)[C@@H](OC(=O)NCc2ccc(OC)c(OC)c2)CN(C(=O)OC(C)C)N1C(=O)OC(C)C)S(=O)(=O)c1ccc(C)cc1	LEDGF integ inh 52
CC(C)c1ccc(CN(C)C(=O)c2ccc(S(=O)(=O)NCc3ccco3)cc2)cc1	none
CCNC(=S)NNC(=O)CSc1nc2ccccc2c(=O)n1-c1ccc(Cl)cc1	none
O=C(NCc1ccccc1)OCCCN1C(=O)CCC12CCCCC2	none
Cc1cccc(Cn2cc(CN3CC(N(C)CCCOC(=O)c4cc(C)cc(C)c4)CS3(=O)=O)nn2)c1 (configuration not stated)	none
CCC1(CC)NC(=O)N(CC(=O)OCn2nnc3ccccc3c2=O)C1=O	UHRF1 MBD2 ctr 21
